Measured values published in PubChem BioAssay (NCI).
Compounds without any hit were thinned out: in the full panel of roughly 83,000, 20% have a hit.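 Interpretation: 100, growth as untreated; towards 0, rising growth inhibition; 0, no net growth; 0 to -100, cell death. Compounds scoring below 10 were considered active.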 Unmarked numbers belong to inactive results. Active and inactive are the calls of the source.

How the values were obtained:
Assay in all cases: NCI-60 one-dose screen, 48 h (100 = growth as untreated, 0 = no growth, -100 = all killed)
Conditions in all cases: 10 µM
NCI-H23 lung = system: NCI-H23 lung
NCI-H226 lung = system: NCI-H226 lung
NCI-H322M lung = system: NCI-H322M lung
HOP-62 NSCLC = system: HOP-62 NSCLC
NCI-H460 lung = system: NCI-H460 lung
NCI-H522 lung = system: NCI-H522 lung
A549/ATCC NSCLC = system: A549/ATCC NSCLC
786-0 renal = system: 786-0 renal
COLO 205 colon = system: COLO 205 colon
DU-145 prostate = system: DU-145 prostate

Row | Compound | growth (NCI-H23 lung) | growth (NCI-H226 lung) | growth (NCI-H322M lung) | growth (HOP-62 NSCLC) | growth (NCI-H460 lung) | growth (NCI-H522 lung) | growth (A549/ATCC NSCLC) | growth (786-0 renal) | growth (COLO 205 colon) | growth (DU-145 prostate)
1 | CS(=O)(=O)Nc1ccc(Nc2c3ccccc3nc3cc([N+](=O)[O-])ccc23)cc1 | 1.7% (active) | 0.761% (active) | 62.6% | 19.2% | 0.406% (active) | -51.5% (active) | 16.5% | 6.96% (active) | 17.1% | 8.04% (active)
2 | O=C1Nc2ccccc2C1=NC1CCCCC1 | 95.2% | 92% | 90.3% | 88.3% | 105% | 70.4% | 103% | 93.6% | 96.5% | 110%
3 | CSc1nc(=O)n(Cc2ccc(Cl)cc2)c(=O)[nH]1 | 100% | 108% | 127% | 92.1% | 108% | 90.7% | 99.1% | 101% | 104% | 104%
4 | CCCCCCCCCCCCCC[n+]1ccc(C(N)=O)cc1 | 16.7% | -7.94% (active) | 58.8% | 10.5% | 0.582% (active) | -21.7% (active) | 33.6% | -12.1% (active) | -100% (active) | 22.8%
5 | CCCC(F)C(=O)O (stereo not given) | 105% | 114% | 90.9% | 113% | 106% | 89.5% | 92% | 97.2% | 108% | 117%
6 | COc1ccc(-c2nc3ccccn3c2-c2nnc(-c3cc(OC)c(OC)c(OC)c3)o2)cc1 | 72.5% | 60.3% | 57.3% | 37.1% | 21.6% | 44.8% | 60.9% | 60.3% | 53.3% | 66.4%
7 | CSc1nn(-c2ccccc2)c2ncnc(Oc3ccccc3)c12 | 101% | 90.6% | 88.6% | 96.7% | 103% | 72.6% | 87.3% | 92.9% | 118% | 101%
8 | O=C(Nc1cccc(-n2cc(-c3ccncc3)c(-c3ccc(O)c(Cl)c3)n2)c1)c1cc(C(F)(F)F)cc(C(F)(F)F)c1 | 57.5% | 75.9% | 74.3% | 78.9% | 21.5% | 24.3% | 33.7% | 71.4% | 94.8% | 73.5%
9 | Cc1ccc(S(=O)(=O)OCCN(CCOS(=O)(=O)c2ccc(C)cc2)c2c[nH]c(=O)[nH]c2=O)cc1 | 108% | 99.2% | 105% | 108% | 114% | 125% | 101% | 112% | 115% | 124%
10 | COc1cc(NC(=O)CSc2nc3ccccc3c(=O)n2CCc2ccccc2)cc(OC)c1OC | 26.6% | -0.963% (active) | 27.7% | 9.57% (active) | -30.2% (active) | -23.9% (active) | 24.9% | -80.1% (active) | 29.9% | 45.9%
11 | Cc1ccc(C)c(C(O)(c2cc(C)ccc2C)C2(O)CCCCC2)c1 | 88.5% | 82.7% | 104% | 112% | 95.7% | 61.4% | 92.9% | 90.6% | 96.7% | 104%
12 | Cc1cccc(Cl)c1NC(=O)c1ccc2nc(NC(=O)NC3CCN(C)CC3)sc2c1 | 82.3% | 121% | 95.5% | 63.1% | 114% | 83.5% | 91.5% | 91.2% | 37.4% | 103%
13 | COc1cc(/C=N/NC(=O)c2ccccc2Nc2ccnc(C(F)(F)F)c2)ccc1O | 91.8% | 238% | 130% | 110% | 108% | 102% | 66.9% | 106% | 115% | 130%
14 | COc1ccc2c(c1)O/C(=C\c1ncc([N+](=O)[O-])n1C)C2=O | -7.25% (active) | -42.3% (active) | 2.34% (active) | -20% (active) | -30.6% (active) | -48.8% (active) | -23.9% (active) | -13.4% (active) | -49.2% (active) | -19.2% (active)
15 | O=C(Nc1cccc(Cl)c1)Nc1nccs1 | 94.7% | 99.6% | 92.6% | 94.6% | 98.9% | 7.88% (active) | 28.6% | 95.6% | 126% | 114%
16 | C#Cc1ccc(-n2c(/C=C/c3ccc(O)cc3)nc3ncccc3c2=O)cc1 | 82.8% | 58.7% | 86.4% | 59.4% | 92% | 0.111% (active) | 53.5% | 62.6% | 110% | 81.8%
17 | COc1cc(Cl)cc(-c2nn(-c3cccc(NC(=O)c4ccc(Cl)c(Cl)c4)c3)cc2-c2ccncc2)c1 | 75.3% | 66.3% | 84.5% | 105% | 65.2% | 53.7% | 59.7% | 74.1% | 81.5% | 88.5%
18 | CCCCCCN(CCCCCC)CC(O)c1ccc2c3c(cccc13)CC2 (stereo not given) | 30.5% | 69.9% | 65.9% | 85.2% | 42.6% | 30.1% | 64.1% | 43.1% | 64.1% | 76.4%
19 | C/C(=N\Nc1nc2ccccc2s1)c1ccncn1 | 42.3% | 41.9% | 46.2% | 41.3% | 23.2% | 4.38% (active) | 50.6% | 38.3% | 7.12% (active) | 28.3%
20 | CCCCC(CCCCCC(CCCC)NCc1ccc2c(c1)OCO2)NCc1ccc2c(c1)OCO2 (stereo not given) | -98.5% (active) | -77.9% (active) | -91.6% (active) | -98.9% (active) | -98.4% (active) | -91.2% (active) | -99.2% (active) | -100% (active) | -97.5% (active) | -100% (active)
21 | O=C1/C(=C/c2ccc(Cl)cc2)SC(=Nc2ccc(Cl)cc2)N1Cc1nc2ccccc2[nH]1 | 78.7% | 81.5% | 95.4% | 68.6% | 85.3% | 76.4% | 70.8% | 92.3% | 98% | 93.7%
22 | Fc1cc(C(F)(F)F)ccc1-c1cncnc1NC1CCCCCC1 | 92.6% | 82.6% | 104% | 93.1% | 102% | 91.3% | 85.4% | 97.9% | 105% | 101%
23 | Cc1ccc(CC#N)cc1C | 110% | 96.1% | 101% | 101% | 99.1% | 98% | 109% | 103% | 111% | 85.4%
24 | Clc1ccc2c(NCCCNc3nccc(Nc4ccc(Br)cc4)n3)ccnc2c1 | 46.8% | 90.1% | -19.9% (active) | 1.45% (active) | -45.9% (active) | -83.2% (active) | -71.7% (active) | -98.9% (active) | -84.3% (active) | 9.83% (active)
25 | COc1ccc(NC2=NC(C)(CO)CS2)cc1 (stereo not given) | 97.1% | 103% | 102% | 94.6% | 100% | -14.7% (active) | 42.8% | 105% | 117% | 120%
26 | O=C(NC(Cc1ccc(O)cc1)C(=O)N=Nc1c(O)[nH]c2ccccc12)c1ccccc1 (stereo not given) | 95% | 100% | 102% | 93.3% | 107% | 97.1% | 99.5% | 98.9% | 109% | 108%
27 | COc1cc(/C=C\c2cc(OC)c(OC)c(OC)c2)cc(NS(=O)(=O)c2ccc(Cl)cc2)c1OC | 41% | 33.9% | 48.7% | 60.2% | 13.8% | -9.34% (active) | 25.3% | 39.3% | -4.81% (active) | 19.8%
